# Test results published in PubChem BioAssay (NCI).
# This is part of a sample that, as a whole, favours compounds with a hit. Of some 83,000 tested, about 20% had one in any assay.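 Activity criterion: percent growth below 10, measured after cells in 96-well plates were exposed to a single compound concentration for 48 hours.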 Unmarked numbers belong to inactive results. Calls of active or inactive are those of the source.
# Tested on: HL-60(TB) leukemia
# Test: NCI-60 one-dose screen, 48 h (100 = growth as untreated, 0 = no growth, -100 = all killed)
# Details: 10 µM unless noted
row,SMILES,growth
1,CCOC(=O)c1cc2c(n1Cc1ccccc1OC)-c1oncc1CCC2,14.4%
2,COC1=C(Br)C(=O)C(OC)=C(Br)C1=O,8.67% (active)
3,Cc1ccc(F)c(NC(=O)Nc2ccc(-c3cccc4[nH]nc(N)c34)cc2)c1,7.97% (active)
4,OCCCC1CCN(C(Cc2ccccc2)c2ccccc2)CC1 (centres undefined),95.8%
5,CC1(C)C2CC1C1(/C=N/NC(N)=S)C(C2)C(C#N)(C#N)C1(C#N)C#N (centres undefined),13.5%
6,COc1cc(C(=O)N2CCN(c3ccccc3)CC2)c2ccccc2n1,-1.74% (active)
7,Cc1ccc2nc(C)c(-c3nnc(SCc4ccc(C#N)cc4)o3)n2c1,111%
8,N#C/C(=C\c1ccc(Br)cc1)n1nnc2cccc(F)c21,-9.67% (active)
9,CCOc1ccc(NC(=S)N2CCC(CCCC3CCN(C(=S)Nc4ccc(OCC)cc4)CC3)CC2)cc1,68.9%
